From PubChem
Hits are enriched below; roughly 12% of the tested compounds scored in any of these assays.
PI5P4K alpha inh: PI5P4K alpha (human) kinase inhibition | P48426 | PI5P4Kalpha enzyme, ADP-Glo luminescence, 60 min; active compounds read low | max response, % | hit rate 1.2% among 330,000 | AID 652105; active = max response of -50% or lower; inconclusive = between -30% and -50%; inactive = -30% or higher; also: value at the top dose of about 77 µM; % is scaled to controls: 0 for no effect and ±100 for the full control effect
Target sequence (P48426 whole entry, looked up): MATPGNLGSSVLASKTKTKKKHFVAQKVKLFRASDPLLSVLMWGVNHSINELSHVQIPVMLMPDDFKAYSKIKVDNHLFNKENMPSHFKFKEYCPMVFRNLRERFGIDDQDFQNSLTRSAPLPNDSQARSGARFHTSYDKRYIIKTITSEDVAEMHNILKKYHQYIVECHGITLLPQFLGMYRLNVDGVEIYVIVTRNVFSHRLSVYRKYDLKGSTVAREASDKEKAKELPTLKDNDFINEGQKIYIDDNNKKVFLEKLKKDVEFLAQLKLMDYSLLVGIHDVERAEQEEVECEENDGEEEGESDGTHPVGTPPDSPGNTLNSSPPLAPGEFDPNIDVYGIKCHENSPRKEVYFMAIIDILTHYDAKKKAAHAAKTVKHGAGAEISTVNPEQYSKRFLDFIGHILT
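qHTS, 1536-well: enzyme/substrate mix, compound by pin tool, 5 microM ATP final; RT 60 min; ADP-Glo reagents 1 (45 min) then 2 (30 min); luminescence.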
G9a inh: G9a (human) methyltransferase inhibition | Q96KQ7 | G9a H3K9 monomethylation, AlphaScreen, 2 h | Potency, µM (series often up to 102 µM), for the others: at the top dose activity, negative = inhibition, hits mostly inhibitors | hit rate 8.8% among 350,000; also: potency is read from the fitted curve at half-maximal effect; % is scaled to controls: 0 for no effect and ±100 for the full control effect; nearly all actives have a fitted effect of over 75% in size
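Methyltransferase reactions run at room temperature for 2 h (20 nM enzyme, 500 nM biotin-H3K9 peptide, 20 uM SAM) after a 15 min compound preincubation; product detected by AlphaScreen beads and anti-H3K9me1 antibody.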
JMJD2A Tudor inh: JMJD2A Tudor domain (human) inhibition. O75164. hit rate 4.4% among 390,000. AID 504339. Potency, µM (highest dose often 114 µM), without a hit: top-dose activity change, negative = inhibition, most hits filed as inhibitors. AlphaScreen JMJD2A-Tudor / H3K4me3 peptide binding; also: potency is read from the fitted curve at half-maximal effect; % is scaled to controls: 0 for no effect and ±100 for the full control effect; nearly all actives have a fitted effect of over 50% in size
PLK1 PBD block: PLK1 (human) polo-box domain binding inhibition | Potency, µM, for inactives: max response, negative = inhibition, actives largely listed as inhibitors | Plk1 PBD binding of FITC phosphopeptide, fluorescence polarization | hit rate 2.8% among 360,000 | P53350; also: potency is read from the fitted curve at half-maximal effect; series mostly up to about 57 µM; % is scaled to controls: 0 for no effect and ±100 for the full control effect; nearly all actives have a fitted effect of over 65% in size
BAZ2B block: inhibitors of human BAZ2B bromodomain; Q9UIF8; Potency, µM (doses to about 114 µM), inactives show at the highest dose activity change, negative = inhibition, actives largely listed as inhibitors; AID 504333; AlphaScreen BAZ2B-H3K14Ac peptide displacement; hit rate 4.4% among 360,000; also: potency is read from the fitted curve at half-maximal effect; % is scaled to controls: 0 for no effect and ±100 for the full control effect; nearly all actives have a fitted effect of over 60% in size
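Protein-peptide AlphaScreen: BAZ2B 50 nM, b-H3K14Ac 50 nM, 1x PBS pH 7.4 + 0.01% Tween-20. Preincubation 30 min RT; cpd 30 min RT (top 110 uM); beads 20 min RT, light-protected.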
HP1b binding inh: HP1-beta chromodomain-methylated histone interaction inhibition. Potency, µM (titrated, usually from 114 µM), for the others: at the top dose activity change, negative = inhibition, most hits filed as inhibitors. hit rate 0.56% among 390,000. AlphaScreen HP1-beta / biotin-H3K9me3 peptide binding; also: potency is read from the fitted curve at half-maximal effect; nearly all actives have a fitted effect of over 70% in size
Target sequence (P83916 whole entry, looked up): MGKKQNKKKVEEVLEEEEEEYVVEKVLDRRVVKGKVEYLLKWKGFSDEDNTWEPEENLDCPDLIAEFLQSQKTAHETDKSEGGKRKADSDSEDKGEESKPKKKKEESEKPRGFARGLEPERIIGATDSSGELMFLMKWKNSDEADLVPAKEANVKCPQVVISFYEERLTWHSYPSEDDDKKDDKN
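Compound inhibition of the preformed complex between 50 nM HP1-beta and 50 nM biotinylated H3K9me3 peptide was read by AlphaScreen. Buffer was PBS pH 7.4 with 0.01% Tween-20. Incubations ran 30 min at room temperature, with 10 ug/mL donor/acceptor beads.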
Numbers without * were called inactive; ? = inconclusive; / = no result given; [ ] = dose if it differs, or a comment. Unless noted, calls follow the shape of the dose curve; as a rule, active = well fitted curve in the direction sought with a large enough effect; inconclusive = small, poorly fitted or top-dose-only effect, or another doubt; inactive = no such curve, though single readings can be large; an effect the other way counts as inactive or inconclusive.

SMILES | PI5P4K alpha inh | G9a inh | JMJD2A Tudor inh | PLK1 PBD block | BAZ2B block | HP1b binding inh
Cc1ccc2ccc3cccnc3c2n1 | -1.8 | / | ? | -13.9% | / | 61.6%
O=C(CNC(=O)C1CCCCC1)OC(C(=O)Nc1cc(C(F)(F)F)ccc1Cl)c1ccccc1 (stereo not drawn) | / | / | -19.2% | / | / | /
O=C(CSc1nc(-c2ccccc2)nc2c1Cc1ccccc1O2)Nc1ccc(C(=O)O)cc1 | -63.2* | -4.4% | 10µM* | 21.2µM* | 12.6µM* | 31.6µM*
CC(C)CC(=O)N1CCN(Cc2ccccc2[N+](=O)[O-])CC1 | -1.2 | 14.1µM* | 1.26µM* | -15.4% | 25.1µM* | 31.6µM*
Cn1c(-[n+]2c(-c3ccccc3)cc(-c3ccccc3)cc2-c2ccccc2)nc2c([N+](=O)[O-])cccc21 | 1.1 | 10µM* | -28.7% | -2.9% | -29.4% | 9.6%
Clc1ccccc1OCc1nnc(-c2ccccc2Br)o1 | 0.2 | 14.0%[59 µM] | 64.2% | -7.2% | 82.4% | 167.1%
CC(C)(C)c1ccc(S(=O)(=O)NC(Cc2ccccc2)C(=O)O)cc1 (stereo not drawn) | / | 79.4µM* | -12.2% | -13.1% | -34.1% | ?
Cc1cccn2c(=O)c(/C=C(\C#N)c3nc4ccccc4s3)c(Oc3ccc(Br)cc3)nc12 | / | ? | -15.5% | / | 1.6% | 48.8%
Cc1cccc(C)c1OCC(=O)Nc1c(C(=O)c2ccc(Br)cc2)oc2ccccc12 | / | 7.4%[59 µM] | 9.3% | / | 0.4% | 66.3%
COCc1cc(C)nc(OCC(=O)N/N=C/c2cccc(OC)c2)c1C#N | -0.3 | 1.2%[59 µM] | -10.1% | -6.3% | -3.0% | 53.3%
COc1ccccc1NS(=O)(=O)c1ccc(NN=C2CCCCC2)c([N+](=O)[O-])c1 | 9.4 | 25.1µM* | ? | -5.7% | 8.91µM* | ?
CCOc1ccc2nc(NCCNC(=O)C3CC3)c(C)cc2c1 | 1.2 | 79.4µM* | -0.9% | ? | 1.3% | 9.5%
Cc1ccc(NC(=S)/C(=C(\[O-])c2ccc(F)cc2)[n+]2ccccc2)cc1 | -28.3 | 12.6µM* | ? | -21.3% | ? | ?
Cc1ccccc1-n1c(C)n[nH]c1=S | / | 22.4µM* | 20µM* | -27.3% | 8.9%[57.1 µM] | -3.7%
O=C(N/N=C/c1cccnc1)c1cc(-c2cccs2)nc2ccccc12 | -3.9 | 6.1%[59 µM] | 0.0%[57.1 µM] | -5.9% | -1.5% | 25.4%
CCCCCNC(=O)C(c1ccccc1F)n1c(=O)c(-c2ccco2)nc2ccccc21 (stereo not drawn) | -63.7* | / | / | ? | / | /
O=[N+]([O-])c1cc(-c2nc(-c3ccncc3)no2)ccc1NCc1ccccc1 | / | -27.7%[59 µM] | -26.2% | / | -34.9% | 66.9%
O=C(N/N=C/c1cc(Cl)cc([N+](=O)[O-])c1O)c1cc(-c2ccccn2)nc2ccccc12 | -62.1* | -5.7%[12.7 µM] | 44.7µM* | ? | ? | ?
CCC1Nc2ncnc(N3CCCCC3)c2N(Cc2ccc(OC)cc2)C1=O (stereo not drawn) | 3.9 | / | -28.3% | -4.8% | / | 42.6%
COc1ccc(NC(=O)C2Cc3c(-c4cccc(F)c4)ccnc3O2)cn1 (stereo not drawn) | -2.7 | / | / | 1.8% | / | /
CC(=O)c1ccc(OCc2cc(=O)n3ccsc3n2)cc1 | -5.5 | 2.4%[59 µM] | -9.4% | -13.3% | -26.4% | 35.9%
Cc1ccc(C)c(NC(=O)Cn2c(=O)n(Cc3ccco3)c(=O)c3oc4ccccc4c32)c1 | / | -27.5%[59 µM] | -12.8% | / | -14.5% | 22.1%
Cc1cccn2c(Nc3ccc4c(c3)OCCO4)c(-c3ccc(Br)o3)nc12 | / | 11.2µM* | 22.4µM* | / | 11.2µM* | ?
CCCCN(C)CCCNC(=O)Cn1ncc2c3ccccc3n(Cc3cccc(Cl)c3)c2c1=O | / | -37.8%[59 µM] | -20.1% | / | -12.1% | 1.7%
CCc1cc2c(NCCN3CCCCC3)ncnc2s1 | 6.2 | 50.1µM* | ? | -2.9% | 4.0% | 28.4%
SMILES | PI5P4K alpha inh | G9a inh | JMJD2A Tudor inh | PLK1 PBD block | BAZ2B block | HP1b binding inh
CC1=C2C3OC(=O)C(C)C3CCC2(C)C=C(Br)C1=O (stereo not drawn) | -1.8 | / | / | -10.3% | / | /
OCCN1CCN(C(c2cccs2)c2ccc3cccnc3c2O)CC1 (stereo not drawn) | / | ? | / | / | 20µM* | /
CN(C(=O)COC(=O)C1CCN(S(=O)(=O)c2c(Cl)cccc2Cl)CC1)C1CCCCC1 | 7.2 | 39.8µM* | -8.2% | 1.3% | -29.0% | 66.1%
O=C(O)CCCCn1c(SCC(=O)Nc2ccccc2C(F)(F)F)nc2ccsc2c1=O | -99.2* | 2.5%[59 µM] | -5.9% | -3.4% | -4.9% | -6.7%
O=[N+]([O-])c1cc(C(F)(F)F)cc([N+](=O)[O-])c1NCCCNc1ccc([N+](=O)[O-])c2cccnc12 | -0.1 | 3.55µM* | ? | -2.9% | -36.8% | -38.3%
COc1cc2cc(C(c3nnnn3C3CCCC3)N3CCCCCC3)c(=O)[nH]c2cc1OC (stereo not drawn) | / | 12.6µM* | -14.1% | -10.6% | 5.7% | 19.9%
O=C1N/C(=N\S(=O)(=O)Cc2ccccc2)S/C1=C/c1cc([N+](=O)[O-])ccc1O | ? | 39.8µM* | -26.5% | -3.5% | -32.4% | 12.7%
COc1ccc(NC2=CC(c3ccc(F)cc3)N(c3ccc(OC)cc3)C2=O)cc1 (stereo not drawn) | -0.4 | ? | -35.2% | -2.6% | ? | 2.7%
CC(=O)C1=C(O)C(=O)N(Cc2ccccc2)C1c1ccccc1F (stereo not drawn) | -5.5 | ? | -20.3% | 0.3% | -35.0% | 26.2%
O=C1NCCN(Cc2cccc(Oc3ccccc3)c2)C1CC(=O)N1CCCCC1 (stereo not drawn) | -8.3 | / | -29.7% | -8.7% | -24.5% | 3.7%
CCCC(CCC)=NNc1ccc(S(=O)(=O)Nc2ccccc2OC)cc1[N+](=O)[O-] | 17.3 | ? | 14.1µM* | -4.8% | 10µM* | 28.2µM*
O=S1(=O)N=C(Oc2cccc(-c3ccccc3)c2)c2ccccc21 | / | / | -12.8% | / | / | /
CON(C)S(=O)(=O)c1ccc2c(c1)N(Cc1ccc(C)cc1)C(=O)C1CCCN21 (stereo not drawn) | -25.4 | 25.1µM* | -17.5% | -17.1% | -22.4% | 38.0%
CCc1ccc2ncc3c(-c4ccc(C)cc4)nn(CC(=O)Nc4ccc(C)cc4)c3c2c1 | / | 2.3%[59 µM] | -6.3% | / | 2.6% | 77.5%
O=C(CSc1nnc(NC2CCCCC2)s1)N1CCOCC1 | -0.6 | ? | 3.4% | 3.8% | 1.8% | 44.4%
O=C(CNCCc1ccc(Cl)cc1)Nc1ccc(C(=O)N2CCCCC2)cc1 | 22.8 | 7.94µM* | 3.16µM* | 0.7% | 20µM* | ?
CN(C)c1ccc(C2Nc3cccc4cccc(c34)N2)cc1 | -9.6 | 39.8µM* | ? | -14.7% | ? | ?
COc1ccc(C(=O)c2ccc(OC)c(OC)c2)cc1OC | / | 99.2%[59 µM] | -3.0% | -0.4% | -30.2% | 22.4%
Cc1cccc(C)c1OCC(O)CN1CCN(c2ccccn2)CC1 (stereo not drawn) | 3.8 | ? | -13.5% | -10.6% | / | 21.9%
